Experimental data taken from PubChem BioAssay AID684 (PCMD, 2007).
Among all 62,000 compounds or so, about 95 (0.2%) were called active. Only a selection was taken, and actives are over-represented in it overall. Values without a mark were called inactive. No stated cut-off is given here; in the data, active means inhibition above about 20% (passing the limit was not always enough); inactive means the rest.

Biological target: Coagulation factor XII (Homo sapiens) (UniProt P00748)
Experiment: blockers of FXIIa protease activity – biochemical, pooled compound mixtures, fluorogenic substrate, primary screen (AID 684);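 further: 0% = enzyme without compound and 100% = no enzyme blank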
Settings: purified FXIIa, at 5 µM, hits give high values

Chain of Coagulation factor XII (Homo sapiens) (P00748 20-372 limits assumed): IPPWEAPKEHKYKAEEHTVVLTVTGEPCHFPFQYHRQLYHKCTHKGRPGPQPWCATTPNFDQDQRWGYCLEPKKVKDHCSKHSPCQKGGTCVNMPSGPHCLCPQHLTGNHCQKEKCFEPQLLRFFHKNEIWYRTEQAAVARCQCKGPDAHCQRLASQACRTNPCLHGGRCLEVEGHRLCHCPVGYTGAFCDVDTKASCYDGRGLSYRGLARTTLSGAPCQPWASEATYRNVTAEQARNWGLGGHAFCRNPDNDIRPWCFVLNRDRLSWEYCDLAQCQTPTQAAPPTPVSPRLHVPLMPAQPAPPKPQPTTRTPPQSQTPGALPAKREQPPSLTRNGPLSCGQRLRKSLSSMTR
Chain of Coagulation factor XII (Homo sapiens) (P00748 373-615 limits assumed): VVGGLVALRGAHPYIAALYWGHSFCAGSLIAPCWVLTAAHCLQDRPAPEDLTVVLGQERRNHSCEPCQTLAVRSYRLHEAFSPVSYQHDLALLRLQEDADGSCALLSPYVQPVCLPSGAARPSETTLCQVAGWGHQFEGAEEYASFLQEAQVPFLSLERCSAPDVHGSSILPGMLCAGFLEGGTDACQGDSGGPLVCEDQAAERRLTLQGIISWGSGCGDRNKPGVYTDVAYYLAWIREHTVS

SMILES | inhibition
O=C(CNC(=O)c1ccc(Cl)cc1Cl)NCC(=O)Nc1ccccc1N1CCOCC1 | 6.48%
C/C(=C\C(=O)c1ccccc1)Nc1cccc(O)c1 | 2.12%
CCC(C(=O)Nc1ncccn1)(C(F)(F)F)C(F)(F)F | 9.39%
O=C(c1cc(-c2ccccc2O)on1)N1CCCC1 | -13.8%
CC(=O)Oc1ccc(C)cc1N1C(=O)c2ccc(C(=O)O)cc2C1=O | 9.34%
CCOC(=O)N1CCN(CC(=O)c2c(C)[nH]c3ccccc23)CC1 | 8.99%
COc1ccccc1N1CCN(C(=O)c2c(-c3c(Cl)cccc3Cl)noc2C)CC1 | -18.6%
COc1cccc(Oc2ccc(N)cc2)c1 | -12.6%
CCN1CCN(c2c(Cl)cccc2NC(=O)c2ccc(Br)o2)CC1 | 10.2%
O=c1[nH][nH]c(=O)c2cc(N3CCCC3)ccc12 | 10.2%
O=C(NCc1cccnc1)c1ccc(CS(=O)(=O)c2ccc(Br)cc2)o1 | -21.3%
COc1ccc2c3c(c(=O)oc2c1OCC(=O)C(C)(C)C)CCCC3 | 12.2%
COc1ccc(NC(=O)CN(C)S(=O)(=O)c2ccccc2)cc1OC | 19.2%
CCCC(NS(=O)(=O)c1ccc(OC)cc1)C(=O)O (centres undefined) | 10.4%
CCCN(c1ccc(C(C)C)cc1)S(=O)(=O)c1c(C)[nH]c(=O)[nH]c1=O | -19%
CCN1CCCC1CNC(=O)Cn1cnc2ccc(S(=O)(=O)N3CCC(C)CC3)cc2c1=O (centres undefined) | 9.9%
CCN1C(=O)/C(=C\N2CCN(c3ccccc3)CC2)SC1=S | 4.83%
Cn1c(=O)c2[nH]c(NCC3CCCO3)nc2n(-c2ccccc2)c1=O (centres undefined) | -14.8%
COC(=O)C1=CN(C)C=C(C(=O)OC)C1c1ccc(Cl)cc1Cl | -3.3%
CC(C)C(=O)Nc1c(C(=O)c2ccc(F)cc2)oc2ccccc12 | -2.16%
CCc1nnc(NS(=O)(=O)c2ccc(NS(=O)(=O)c3ccccc3)cc2)s1 | -2.69%
CSc1ccc(NC(=O)N2CC(C)OC(C)C2)cc1 (centres undefined) | 7.45%
CCCS(=O)(=O)N1CCCC(C(=O)NCCN2CCCCC2C)C1 (centres undefined) | 1.05%
COC(=O)c1oc2ccc(Br)cc2c1NC(C)=O | 8.62%
Cc1ccc(S(=O)(=O)c2c(N)n(C)c3nc4ccccc4nc23)cc1 | -4.52%

SMILES | inhibition
CCn1c(SCC(=O)c2ccc(Cl)s2)nnc1-c1cccs1 | 7.99%
COc1ccc(C(=O)c2oc3ccc(Br)cc3c2NC(C)=O)cc1 | 1.19%
Cc1nc2ccc(S(=O)(=O)NCC(=O)NCCN3CCCCC3C)cc2s1 (centres undefined) | 9.34%
CCC(=O)N1CCN=C1SCc1ccc(F)cc1 | 11.4%
Cc1ccc(C(c2sc3nc(C)nn3c2O)N2CCN(c3ccc(F)cc3)CC2)cc1 (centres undefined) | 3.33%
Cc1cc(C)c(C#N)c(SCS(=O)c2ccc(C(C)(C)C)cc2)n1 (centres undefined) | 4.64%
CCCn1c(SCC(=O)N2CCc3ccccc32)nnc1-c1ccncc1 | -0.835%
c1ccc(CCC2=NCCn3cccc32)cc1 | 6.93%
CC(C)c1ccc(N2CC(C(=O)Nc3nccs3)CC2=O)cc1 (centres undefined) | 3.69%
COc1cccc(NC(=O)CN(C)S(=O)(=O)c2ccc(C)cc2)c1 | 23% (active)
COc1ccc(OC)c2[nH]c(=O)c(CCNC(=O)C(C)(C)C)cc12 | -10.9%
COc1cccc(NC(=O)c2ccccc2SC)c1 | -1.39%
C=CCNC(=O)CCCC(=O)NCC=C | 0.65%
Cc1ccc(-c2nn(-c3ccccc3)cc2CN(Cc2ccccc2)C(=O)CCC(=O)O)o1 | 1.27%
Cc1ccc2cccc(O)c2[n+]1[O-] | 6.81%
Cc1cc(=O)n2nc(N3CCCC3C(=O)NCCCN3CC(C)CC(C)C3)sc2n1 (centres undefined) | -7.38%
c1ccc(-c2noc(-c3cccs3)n2)nc1 | 3.97%
CCOC(=O)C1CCN(C(=O)CC2C(=O)N(Cc3ccccc3)C(C)c3nc4ccccc4n32)CC1 (centres undefined) | 4.71%
COc1ccc2c(c1)C(C)=CC(C)(C)N2C(=O)CNCc1ccc2c(c1)OCO2 | 17%
COc1ccc(C2C3=C(CC(C)(C)CC3=O)Oc3ncn4nc(-c5cccnc5)nc4c32)cc1OC (centres undefined) | 10.1%
CCOC(=O)c1ccc(N2C(=O)CC(Sc3nc(O)c(CC)c(=O)[nH]3)C2=O)cc1 (centres undefined) | -16.1%
CCO/C([O-])=N/c1c[n+](N2CCOCC2)no1 | 3.21%
CCOc1ccc(CCNC(=O)C2CCN(c3ccc(N4CCOCC4)nn3)CC2)cc1OCC | -15.4%
COCc1cc(C)nc(Nc2cc(C)ccc2C)c1C#N | 1.73%
COc1ccccc1NC(=O)c1ccc(C)s1 | -2.31%

SMILES | inhibition
COc1ccc(N2C(=O)C3CCCN3C2c2cc(OC)c(OC)cc2OC)cc1 (centres undefined) | -16.1%
CC1CCCC(NC(=O)CSc2nccn2C)C1C (centres undefined) | 4.17%
CC1=C(C(N)=O)C(c2ccc3c(c2)OCO3)n2nc(-c3cccc(C)c3)nc2N1 (centres undefined) | 6.61%
Cc1noc(C)c1C(=O)NC(C)c1ccc2c(c1)OCO2 (centres undefined) | 4.17%
CCOC(=O)N1CCN(S(=O)(=O)c2cc(Br)cc3c2N(C(=O)C2CC2)CC3)CC1 | 2.7%
CCC(C)Sc1nc2c(c(=O)[nH]c(=O)n2C)n1CC(O)COc1cccc2ccccc12 (centres undefined) | -0.685%
CCC1=[N+]([O-])C(C)(/C(C)=N\O)N(O)C1(C)C (centres undefined) | -9.09%
COc1ccc(C2/C(=C(/O)c3ccccc3)C(=O)C(=O)N2c2ncccn2)cc1OC (centres undefined) | 2.12%
CC(=O)Oc1ccc2c(C)c(CC(C)O)c(=O)oc2c1 (centres undefined) | 9.88%
CC1CCC(NC(=O)c2ccc(N3CCCC3=O)cc2)CC1 (centres undefined) | -12.2%
O=C(CN1C(=O)COc2ccccc21)NCCN1CCc2ccccc2C1 | 2.87%
Cc1ccc(S(=O)(=O)Nc2ccc3ncccc3c2)cc1 | -13.2%
CCOC(=O)c1cc2c(n(-c3ccc(C)cc3)c1=O)CCCC2=O | 6.98%
O=C1CC(Cc2ccccc2)C(=O)N1c1ccc(Cl)cn1 (centres undefined) | -17.9%
CCOc1ccc(CCNC(=O)C(CC)n2nc(C)n3c(cc4sccc43)c2=O)cc1OCC (centres undefined) | 8.5%
Cn1nnc(NC(=O)CSc2ncn[nH]2)n1 | 4.66%
COc1cccc(-c2nnc(N(C)C(=O)c3ccno3)s2)c1 | 7.52%
CC1(C)C2CCC1(C)C(OC(=O)CCn1ccnc1)C2 (centres undefined) | 3.17%
O=C(/C=N/O)Nc1ccccc1 | 1.18%
CC(=O)Nc1ccc(S(=O)(=O)N2CCC(N(C)CCC(C)C)CC2)cc1 | -1.44%
O=C(c1ccc(-n2cnnn2)cc1)N1CCN(C(c2ccccc2)c2ccccc2)CC1 | 1.76%
c1c2c(cc3sc(N4CCCCC4)nc13)OCCO2 | -2.49%
CCOc1ccc2[nH]c(=O)c(CN(CCCO)C(C)=O)cc2c1 | -3.55%
C=CCn1c(COc2ccccc2F)nnc1SCC(=O)N1CC(=O)Nc2ccccc21 | 1.16%
Cc1nn(-c2ccccc2)c(CC(C)(C)C(=O)O)c1C(=O)O | -11.5%

SMILES | inhibition
COc1ccc(N2CC(C)Cn3c2nc2c3c(=O)n(Cc3ccccc3F)c(=O)n2C)c(OC)c1 (centres undefined) | 10.8%
N#Cc1ccc(OCCN2C(=O)NC3(CCSC3)C2=O)cc1 (centres undefined) | 18.5%
CN(C)CCOC(=O)C(c1ccccc1)C1(O)CCCC1 (centres undefined) | 2.14%
Cn1cc(S(=O)(=O)N2CCC(Cc3ccccc3)CC2)c(=O)n(C)c1=O | -15.8%
COc1cccc(Nc2nnc(SCC(=O)N3CC(C)OC(C)C3)s2)c1 (centres undefined) | -0.74%
CCCCn1c(=S)[nH]c2ncccc2c1=O | 4.05%
C=CCn1cnc2scc(-c3ccccc3)c2c1=O | 12.3%
COCC(C)N=CC1=C(O)CC(C)(C)CC1=O (centres undefined) | 3.32%
CCOC(=O)Cc1csc(NC(=O)C(C)(C)C)n1 | 3.6%
O=C1CN(C(=O)COC(=O)C2CC(=O)N(Cc3ccco3)C2)c2ccccc2N1 (centres undefined) | -15.4%
COC(=O)C(C)N(C#N)c1nc(C)nc(C)n1 (centres undefined) | 9.14%
Brc1ccc(OCCn2ccnc2)cc1 | 10.3%
Clc1cccc(Cl)c1Cn1nnc(-c2cccs2)n1 | 2.33%
COCc1cc(C)nc(SCC(=O)Nc2cccc(C)c2)c1C#N | 21.5% (active)
COc1ccc(S(=O)(=O)N2CCN(c3ncnc4c(-c5ccccc5)nsc34)CC2)cc1 | 4.31%
O=C(Nc1cccc2cccnc12)c1cccc(N2C(=O)CCC2=O)c1 | 8.88%
Cc1ccnc(SCCn2c(N(C)Cc3ccccc3)nc3c2c(=O)n(C)c(=O)n3C)n1 | 5.5%
CCOC(=O)c1cccc(NC(=O)CCn2nnc3ccccc32)c1 | -0.18%
CCCn1c(C(O)c2ccc(OCC)cc2)nc2ccccc21 (centres undefined) | 4.63%
Cc1ccc2c(c1)C(O)(CC(=O)c1cccnc1)C(=O)N2 (centres undefined) | 10.7%
CC(C)C[C@H](NC(=O)NCCc1ccc(Cl)cc1)C(=O)O | 5.46%
Cn1c2c(c(=O)n(C)c1=O)CN(Cc1ccco1)CN2 | -0.485%
Cc1cccc(NC(=O)CSc2nnc(NC(=O)CN3CCOCC3)s2)c1 | 0.94%
COc1cc(OC)c(C(=O)Nc2ccc(N(C)C)cc2)cc1OC | 6.85%
